# Data from publication PMC7862700, “An all-to-all approach to the identification of sequence-specific readers for epigenetic DNA modifications on cytosine”.
# How the values were obtained:
# Test in all cases: DAPPL (digital affinity profiling via proximity ligation, sequencing); 10 mM Tris-HCl pH 7.5, 50 mM NaCl, 1 mM DTT, 4% glycerol, room temperature, 30 min; GST-TFs on glutathione beads, 16-mer random dsDNA library, 0.1% formaldehyde crosslink after washing; high values mean tight binding
# Details in all cases: protein: recombinant; tags: N-terminal GST; dsDNA, one strand shown
# FLI1 = biological target: T1, FLI1 (Homo sapiens, UniProt Q01543 1-452)
# T1 sequence: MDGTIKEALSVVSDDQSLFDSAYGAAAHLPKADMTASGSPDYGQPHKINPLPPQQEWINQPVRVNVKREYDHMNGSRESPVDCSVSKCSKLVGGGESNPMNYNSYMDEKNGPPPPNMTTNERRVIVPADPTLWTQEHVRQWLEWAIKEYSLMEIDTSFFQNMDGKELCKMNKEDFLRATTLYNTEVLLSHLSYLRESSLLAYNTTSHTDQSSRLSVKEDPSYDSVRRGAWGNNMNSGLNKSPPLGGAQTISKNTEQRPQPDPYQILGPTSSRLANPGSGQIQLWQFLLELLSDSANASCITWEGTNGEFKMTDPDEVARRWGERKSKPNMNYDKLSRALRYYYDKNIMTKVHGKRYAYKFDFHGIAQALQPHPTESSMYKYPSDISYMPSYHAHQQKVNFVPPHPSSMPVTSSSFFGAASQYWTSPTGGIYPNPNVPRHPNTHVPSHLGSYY
# Summary of the method: (§1)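 Human transcription factors fused to GST were expressed in yeast, captured on glutathione beads, given DNA barcodes and pooled with a GST-only negative control. Pools were incubated with 200 nmole of a 16-mer random double-stranded DNA library in Tris/NaCl/DTT/glycerol buffer at room temperature for 30 min. They were then washed, crosslinked with 0.1% formaldehyde, proximity-ligated (BsaI/T4 ligase, 1 h, 37 °C), PCR-amplified and sequenced on an Illumina NextSeq500. Binding signal is each 6-mer's read frequency for a factor divided by its frequency for the GST control.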
# GABPA = biological target: T2, GABPA (Homo sapiens, UniProt Q06546 1-454)
# T2 sequence: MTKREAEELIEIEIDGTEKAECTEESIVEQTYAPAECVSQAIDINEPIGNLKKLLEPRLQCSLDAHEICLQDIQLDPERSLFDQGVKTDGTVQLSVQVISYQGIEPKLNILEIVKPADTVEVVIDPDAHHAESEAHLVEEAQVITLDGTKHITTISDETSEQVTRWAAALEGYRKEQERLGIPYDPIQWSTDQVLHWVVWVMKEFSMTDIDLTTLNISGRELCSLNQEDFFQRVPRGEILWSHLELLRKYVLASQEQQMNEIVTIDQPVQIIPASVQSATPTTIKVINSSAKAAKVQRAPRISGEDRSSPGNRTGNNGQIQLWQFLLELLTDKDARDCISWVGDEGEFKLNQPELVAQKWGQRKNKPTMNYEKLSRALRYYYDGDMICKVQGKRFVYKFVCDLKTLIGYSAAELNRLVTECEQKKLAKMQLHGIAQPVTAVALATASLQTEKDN
# Summary of the method: as §1
# ELF1 = ELF1 (Homo sapiens, UniProt P32519 1-619)
# Summary of the method: as §1
# EHF = biological target: T3, EHF (Homo sapiens, UniProt Q9NZC4 1-300)
# T3 sequence: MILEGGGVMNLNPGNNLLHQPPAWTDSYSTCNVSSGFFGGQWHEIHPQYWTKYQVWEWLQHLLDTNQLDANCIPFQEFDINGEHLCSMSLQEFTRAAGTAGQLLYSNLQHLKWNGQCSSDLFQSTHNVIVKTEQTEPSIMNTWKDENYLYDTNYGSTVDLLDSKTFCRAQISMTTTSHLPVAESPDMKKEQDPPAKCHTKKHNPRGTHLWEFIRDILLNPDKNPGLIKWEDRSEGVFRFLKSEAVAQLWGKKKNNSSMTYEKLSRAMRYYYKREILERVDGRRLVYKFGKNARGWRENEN
# Summary of the method: as §1
# SPIC = biological target: T4, SPIC (Homo sapiens, UniProt Q8N5J4 1-248)
# T4 sequence: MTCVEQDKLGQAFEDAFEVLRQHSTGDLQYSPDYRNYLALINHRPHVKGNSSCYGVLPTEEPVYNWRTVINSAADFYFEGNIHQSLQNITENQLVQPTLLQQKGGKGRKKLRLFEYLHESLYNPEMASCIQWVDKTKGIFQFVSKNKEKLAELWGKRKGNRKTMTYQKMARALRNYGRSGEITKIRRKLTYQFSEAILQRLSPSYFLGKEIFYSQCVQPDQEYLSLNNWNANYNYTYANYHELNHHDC
# Summary of the method: as §1
# ELF4 = ELF4 (Homo sapiens, UniProt Q99607 1-663)
# Summary of the method: as §1
# ELK4 = biological target: T5, ELK4 (Homo sapiens, UniProt P28324-2 1-405)
# T5 sequence: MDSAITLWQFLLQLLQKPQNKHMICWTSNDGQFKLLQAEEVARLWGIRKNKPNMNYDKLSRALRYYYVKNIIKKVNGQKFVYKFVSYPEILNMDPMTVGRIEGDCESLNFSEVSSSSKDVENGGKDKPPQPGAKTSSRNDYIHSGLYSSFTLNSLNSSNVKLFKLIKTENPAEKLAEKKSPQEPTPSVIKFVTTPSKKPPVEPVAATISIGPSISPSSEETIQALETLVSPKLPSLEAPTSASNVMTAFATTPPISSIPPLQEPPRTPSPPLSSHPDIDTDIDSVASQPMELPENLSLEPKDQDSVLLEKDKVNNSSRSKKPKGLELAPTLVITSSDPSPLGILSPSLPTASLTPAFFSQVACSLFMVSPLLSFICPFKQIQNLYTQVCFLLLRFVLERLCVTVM
# Summary of the method: as §1
# ELF3 = biological target: T6, ELF3 (Homo sapiens, UniProt P78545 1-371)
# T6 sequence: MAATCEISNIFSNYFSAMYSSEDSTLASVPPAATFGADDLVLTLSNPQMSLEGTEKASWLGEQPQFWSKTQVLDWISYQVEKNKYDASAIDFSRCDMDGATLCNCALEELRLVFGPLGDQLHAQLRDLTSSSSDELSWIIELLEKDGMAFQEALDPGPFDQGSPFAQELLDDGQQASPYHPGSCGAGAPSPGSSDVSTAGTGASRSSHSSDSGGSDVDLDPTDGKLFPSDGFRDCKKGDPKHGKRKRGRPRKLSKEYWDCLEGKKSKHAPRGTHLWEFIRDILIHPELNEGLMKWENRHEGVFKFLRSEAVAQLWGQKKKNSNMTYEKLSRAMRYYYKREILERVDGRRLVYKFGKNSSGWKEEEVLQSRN
# Summary of the method: as §1
# ERF = biological target: T7, ERF (Homo sapiens, UniProt P50548 1-548)
# T7 sequence: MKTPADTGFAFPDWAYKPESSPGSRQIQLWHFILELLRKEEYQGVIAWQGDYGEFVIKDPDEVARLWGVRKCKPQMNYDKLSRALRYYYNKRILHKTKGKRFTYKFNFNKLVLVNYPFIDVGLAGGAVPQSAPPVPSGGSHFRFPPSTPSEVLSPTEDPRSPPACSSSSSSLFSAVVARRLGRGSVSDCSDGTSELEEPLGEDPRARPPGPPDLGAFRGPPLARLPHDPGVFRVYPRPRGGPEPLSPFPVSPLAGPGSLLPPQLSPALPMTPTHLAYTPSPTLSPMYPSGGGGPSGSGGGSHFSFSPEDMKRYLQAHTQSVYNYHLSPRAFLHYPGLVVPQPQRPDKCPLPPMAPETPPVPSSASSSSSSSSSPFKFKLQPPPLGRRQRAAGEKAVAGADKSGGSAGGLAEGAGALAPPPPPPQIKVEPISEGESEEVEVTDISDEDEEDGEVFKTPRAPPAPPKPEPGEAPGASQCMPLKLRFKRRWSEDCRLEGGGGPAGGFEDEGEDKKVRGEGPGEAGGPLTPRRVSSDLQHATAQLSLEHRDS
# Summary of the method: as §1
# ETV3L = biological target: T8, ETV3L (Homo sapiens, UniProt Q6ZN32 1-361)
# T8 sequence: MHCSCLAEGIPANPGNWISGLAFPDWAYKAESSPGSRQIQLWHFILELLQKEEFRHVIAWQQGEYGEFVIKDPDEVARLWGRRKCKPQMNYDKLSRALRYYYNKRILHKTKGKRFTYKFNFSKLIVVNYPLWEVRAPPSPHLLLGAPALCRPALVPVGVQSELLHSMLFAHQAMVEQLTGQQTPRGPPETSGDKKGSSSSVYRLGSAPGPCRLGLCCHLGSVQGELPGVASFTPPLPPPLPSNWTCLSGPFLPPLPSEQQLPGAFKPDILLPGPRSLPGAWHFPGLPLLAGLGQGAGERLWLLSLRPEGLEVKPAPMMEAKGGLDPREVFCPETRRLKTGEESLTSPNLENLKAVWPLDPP
# Summary of the method: as §1
# ETS2 = biological target: T9, ETS2 (Homo sapiens, UniProt P15036 1-469)
# T9 sequence: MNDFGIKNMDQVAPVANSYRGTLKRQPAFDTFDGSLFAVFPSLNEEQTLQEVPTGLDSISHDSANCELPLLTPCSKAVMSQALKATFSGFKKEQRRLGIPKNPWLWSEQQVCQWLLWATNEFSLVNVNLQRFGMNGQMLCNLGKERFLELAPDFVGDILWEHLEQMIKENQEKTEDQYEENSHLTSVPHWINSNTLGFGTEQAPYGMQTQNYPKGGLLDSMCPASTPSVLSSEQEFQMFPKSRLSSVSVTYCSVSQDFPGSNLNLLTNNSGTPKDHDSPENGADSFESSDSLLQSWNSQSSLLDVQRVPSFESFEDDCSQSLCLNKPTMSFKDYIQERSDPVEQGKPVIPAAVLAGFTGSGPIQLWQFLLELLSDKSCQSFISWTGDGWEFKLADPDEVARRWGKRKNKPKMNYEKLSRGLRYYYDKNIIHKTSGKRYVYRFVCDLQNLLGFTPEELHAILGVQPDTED
# Summary of the method: as §1
# ETV7 = biological target: T10, ETV7 (Homo sapiens, UniProt Q9Y603 1-341)
# T10 sequence: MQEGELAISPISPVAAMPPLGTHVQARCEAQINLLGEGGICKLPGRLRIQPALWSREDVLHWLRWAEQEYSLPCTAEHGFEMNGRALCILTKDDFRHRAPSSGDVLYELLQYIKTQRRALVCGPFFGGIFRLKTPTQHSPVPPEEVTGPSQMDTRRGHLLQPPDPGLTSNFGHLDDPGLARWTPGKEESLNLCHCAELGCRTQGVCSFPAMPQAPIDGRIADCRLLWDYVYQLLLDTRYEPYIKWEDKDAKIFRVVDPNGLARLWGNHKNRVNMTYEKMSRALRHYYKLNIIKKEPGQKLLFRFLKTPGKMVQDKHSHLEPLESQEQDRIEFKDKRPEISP
# Summary of the method: as §1
# ETV6 = ETV6 (Homo sapiens, UniProt P41212 1-452)
# Summary of the method: as §1
# ELF4, sequence (Q99607 whole entry): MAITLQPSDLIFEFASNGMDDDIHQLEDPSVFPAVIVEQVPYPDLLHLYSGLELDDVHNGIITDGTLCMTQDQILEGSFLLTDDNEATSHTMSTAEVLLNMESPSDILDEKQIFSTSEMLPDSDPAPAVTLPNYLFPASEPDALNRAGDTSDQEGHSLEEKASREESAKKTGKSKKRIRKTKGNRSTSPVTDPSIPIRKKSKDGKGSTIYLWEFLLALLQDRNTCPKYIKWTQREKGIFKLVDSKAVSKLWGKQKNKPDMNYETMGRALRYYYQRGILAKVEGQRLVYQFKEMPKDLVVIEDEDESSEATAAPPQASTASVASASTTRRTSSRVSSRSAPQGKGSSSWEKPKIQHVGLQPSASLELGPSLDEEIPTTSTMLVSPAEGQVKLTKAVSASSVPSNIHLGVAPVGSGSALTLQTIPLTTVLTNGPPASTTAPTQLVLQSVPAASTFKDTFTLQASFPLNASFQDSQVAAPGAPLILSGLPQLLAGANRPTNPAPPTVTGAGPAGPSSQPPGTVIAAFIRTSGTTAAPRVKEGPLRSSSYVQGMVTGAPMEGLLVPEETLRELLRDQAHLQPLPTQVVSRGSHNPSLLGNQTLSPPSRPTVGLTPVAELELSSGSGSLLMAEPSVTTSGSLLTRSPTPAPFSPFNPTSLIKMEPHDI
# ETV6, sequence (P41212 whole entry): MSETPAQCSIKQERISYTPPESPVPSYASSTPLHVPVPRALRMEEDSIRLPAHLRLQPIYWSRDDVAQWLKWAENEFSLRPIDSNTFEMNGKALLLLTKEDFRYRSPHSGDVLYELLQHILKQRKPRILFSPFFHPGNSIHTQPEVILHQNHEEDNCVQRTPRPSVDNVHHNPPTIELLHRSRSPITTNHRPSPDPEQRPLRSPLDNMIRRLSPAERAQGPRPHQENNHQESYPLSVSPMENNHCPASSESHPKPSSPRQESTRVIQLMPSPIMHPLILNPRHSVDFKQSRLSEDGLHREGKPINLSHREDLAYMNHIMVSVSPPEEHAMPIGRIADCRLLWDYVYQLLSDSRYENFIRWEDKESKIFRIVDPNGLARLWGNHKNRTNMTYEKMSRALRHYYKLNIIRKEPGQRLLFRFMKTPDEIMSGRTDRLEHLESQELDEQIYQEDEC
# ELF1, sequence (P32519 whole entry): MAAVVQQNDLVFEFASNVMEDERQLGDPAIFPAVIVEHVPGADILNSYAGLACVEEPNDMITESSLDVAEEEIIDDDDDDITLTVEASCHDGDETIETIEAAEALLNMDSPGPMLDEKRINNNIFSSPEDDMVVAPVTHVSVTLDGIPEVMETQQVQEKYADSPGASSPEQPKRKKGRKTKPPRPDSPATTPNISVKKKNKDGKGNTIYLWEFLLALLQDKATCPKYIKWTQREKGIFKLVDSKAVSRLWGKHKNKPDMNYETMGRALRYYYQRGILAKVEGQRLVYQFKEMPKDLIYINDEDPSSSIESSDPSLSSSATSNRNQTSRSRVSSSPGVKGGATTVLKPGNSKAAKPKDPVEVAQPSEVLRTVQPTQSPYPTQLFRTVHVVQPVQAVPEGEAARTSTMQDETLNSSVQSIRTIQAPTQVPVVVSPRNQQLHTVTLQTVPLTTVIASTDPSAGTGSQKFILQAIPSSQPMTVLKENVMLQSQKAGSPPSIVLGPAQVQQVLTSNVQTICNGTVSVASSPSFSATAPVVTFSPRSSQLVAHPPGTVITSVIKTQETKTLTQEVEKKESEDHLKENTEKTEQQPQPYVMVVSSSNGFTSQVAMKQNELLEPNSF
sequence,measurement,setting,value
ACCTAG,binding signal,FLI1,"1.01 fold enrichment (6-mer frequency, TF over GST control)"
same,binding signal,GABPA,"1.14 fold enrichment (6-mer frequency, TF over GST control)"
same,binding signal,ELF1,"1.06 fold enrichment (6-mer frequency, TF over GST control)"
same,binding signal,EHF,"1.04 fold enrichment (6-mer frequency, TF over GST control)"
same,binding signal,SPIC,"1.01 fold enrichment (6-mer frequency, TF over GST control)"
same,binding signal,ELF4,"1.06 fold enrichment (6-mer frequency, TF over GST control)"
same,binding signal,ELK4,"1.08 fold enrichment (6-mer frequency, TF over GST control)"
same,binding signal,ELF3,"1.02 fold enrichment (6-mer frequency, TF over GST control)"
same,binding signal,ERF,"1.06 fold enrichment (6-mer frequency, TF over GST control)"
same,binding signal,ETV3L,"1.05 fold enrichment (6-mer frequency, TF over GST control)"
same,binding signal,ETS2,"1.06 fold enrichment (6-mer frequency, TF over GST control)"
same,binding signal,ETV7,"1.11 fold enrichment (6-mer frequency, TF over GST control)"
same,binding signal,ETV6,"1.02 fold enrichment (6-mer frequency, TF over GST control)"
